# Reference: the supplement of paper PMC6555819
# Test system: VDR:RXRa (NR concentration 270 nM, RXRa partner concentration 90 nM)
# Test: PBM binding z-score (relative to random genomic background probes); higher = stronger binding; sequences stand for … in GC…GCGATTGACAGCGTAGAATGAAGG
# Protocol: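 Protein-binding microarray (Agilent 4x180K custom design, double-stranded 60-nt probes: 5' GC cap, 34-nt variable region, 24-nt constant primer region; full probe sequence given). Purified or IVT nuclear receptor:RXRα heterodimers (3:1 NR:RXRα, mostly 270:90 nM) or homodimers were incubated for 1 h in PBS with 2% milk and no ligand, then detected with Alexa488 antibodies. Fluorescence from o1-orientation probes (~5 replicates averaged) was converted to z-scores against 500 random hg19 background probes. Variable regions are seed direct-repeat (DR0–DR5) sites, all their single-nucleotide variants and half-site ablations.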
row,Sequence,PBM binding z-score
1,TCGAGTAGGTTACTGGGGCATTCAGGGATGAAGA,0.313
2,ATATGTAGGTTACATGCGGGTCATTCAGGCTATG,3.78
3,CGAACTAGGTCAAAGGACACTGAAAGGCGACGTA,1.74
4,CTATGTAGGTTAAGGGGGTCTTTCAGTTTGAAAG,3.93
5,CCTACTGGGGCAAAGGTCATTGATTCCAATGCTC,4.96
6,CCGAGTAGGGTACGAGGGGGCATTCAGTGCGAAT,4.33
7,CCTAGTTGGGCAGGAGGTCACACACCGGATATGA,3.09
8,CGAACTAGGTGATTGACAGGACAGTGAATAGTAA,-0.0545
9,TCGAGTAGGTTACGGGGGTATTCAGGGATGAAGA,2.64
10,GATACAGGGTCAAGGCCAGAATACGCGTATTGAT,4.05
11,TCGAGTAGGTTACGGGGGCATTCGGGGATGAAGA,4.16
12,CGAACTAGGTCACCAAGACAGTGAAGAGGTTGGA,1.49
13,ATATGTAGGTTAGCTGGGGTCATTCCGACTAGGC,6.1
14,AGACAAAGTTCAGGACGAGGTAACGTAAAGCACG,2.91
15,GCTAGTGGGTCAGTAAAAGGTCACACACCGGTCG,4.9
16,CGAACTAGGTCATCAGGACAGTGAAGAGGTTGGA,1.89
17,AGTCAAAGTTCATCAAGGTAACGTAAGATATGCT,5.55
18,CAAACTAGGTCACGAAAGGTCAAAGTTGAATGAC,6.81
19,ATCTCTAGGTAAATGTTCAGTGAATCCCGAGGAT,-0.0606
20,ACTAGTTGGTCAGCTGAGGTCACACAAAATTCGG,4.79

row,Sequence,PBM binding z-score
1,ATATGTAGGTTACATCCGAGTCATTCAGGCTATG,0.386
2,CCTTACGGGTCACTCTAGGTTATAGCATCGGAGT,3.67
3,CGAACTATGTCACCAGGACAGTGAAGAGGTTGGA,0.173
4,ATCGAAAAGTCGAAGGTGAGTATACCCACCCGAA,-0.47
5,ATATGTAGGATAGGGTCATTCAGAAAGTAGGGAA,3.79
6,TCTCGGAGGACACGAAGGTCAGCGCTTTCCAGAG,2.35
7,ATATGTAGGTTAGGGTCATTAAGAAAGTAGGGAA,3.86
8,CGTACTAGGTCACCAGGACAGTGAAGAGGTTGGA,1.93
9,CTTAGTTGGTCAGGAGGTCACACACCGGATATGA,3.78
10,CAAAGTAGGTCAAGAGGTCAAAGTCCGCTTCCCG,6.25
11,CAAACTAGGTCAAAGGTCAAAGCCGAGCCAACCA,6.79
12,TCGAGTAGGTTACGGGGACATTCAGGGATGAAGA,1.27
13,ACTCGGAGGACAGAGGTCAGAGCTACGCCAGTGA,2.99
14,ATATGTAGGTTAGAGTCATTCAGAAAGTAGGGAA,0.295
15,ATATGTAGGTTAGGTTCATTCAGAAAGTAGGGAA,4.01
16,AATACAGGGACATCGTAGGCCAGAGTACGCACAG,-0.0914
17,GCTAGTAGGTCAGTAAAAGGTCACACACCGGTCG,4.99
18,CGTCCAAGCTCAGCAGGTCAGTGAAAGCGACGTG,-0.352
19,CCTACTGGGCCATTCAGAGGTCATCGATCATATG,4.05
20,CGAACTAGGTCACCAGGACAGTGTAGAGGTTGGA,2.17
